Screening data as filed in PubChem.
Sampled rows, rich in hits. Any-hit rate of the full collection: about 3%.
USP1 inh: USP1/UAF1 (human) deubiquitinase inhibition; Potency, µM (series often up to 57.1 µM), for inactives: top-dose activity change, negative = inhibition, hits mostly inhibitors; recombinant USP1/UAF1, Ub-Rhodamine cleavage fluorescence; actives 0.23% (n = 390,000); also: % is scaled to controls: 0 for no effect and ±100 for the full control effect; nearly all actives have a fitted effect of over 60% in size
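High-throughput fluorogenic screen: 1nM USP1/UAF1 complex, Ub-Rho substrate 150nM final, 50mM HEPES pH 7.8 with 0.5mM EDTA, 0.1 mg/ml BSA, 1mM TCEP and 0.01% Tween-20.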
PLK1 PBD block: blocks phosphopeptide binding to human PLK1 polo-box domain. P53350. Plk1 PBD binding of FITC phosphopeptide, fluorescence polarization. Potency, µM, inactives show max response, negative = inhibition, most hits filed as inhibitors. actives 2.8% (n = 360,000). AID 720504; also: series mostly up to about 57 µM; % is scaled to controls: 0 for no effect and ±100 for the full control effect; nearly all actives have a fitted effect of over 65% in size
VDR inhibitor: blocks the human vitamin D receptor. actives 0.93% (n = 400,000). VDR-SRC2-3 peptide fluorescence polarization, 2 h. AID 504847. Potency, µM, for the others: max response, negative = inhibition, actives largely listed as inhibitors. P11473; also: % is scaled to controls: 0 for no effect and ±100 for the full control effect
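Reagent solutions, kept cold and dark, are dispensed first; compounds are then pinned in at 23 nl, plates briefly spun, and incubated 2 h at ambient temperature. Inhibition of VDR–SRC2-3 peptide binding is read by fluorescence polarization.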
KAT2A inh: blocks human GCN5L2 histone acetyltransferase; GCN5L2 HAT assay, ThioGlo1 CoA-SH fluorescence; Potency, µM (doses to about 58.9 µM), without a hit: top-dose activity change, negative = inhibition, most hits filed as inhibitors; actives 0.21% (n = 390,000); AID 504327; also: % is scaled to controls: 0 for no effect and ±100 for the full control effect
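Titration-based screen in which CoA formation is detected via maleimide probe ThioGlo1 (50uM) turning fluorescent on thiol reaction; substrates H3(1-25) 75uM and acetyl-CoA 70uM, GCN5L2 20nM, 20 min incubation at room temperature.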
PTAP TSG101 blk: blocks PTAP/TSG101 interaction to inhibit HIV-1 budding. Fluorescence polarization, FITC-PTAP peptide / Tsg101 binding. 340,000 tested, under 10 active. Q99816. Potency, µM (top dose mostly 115 µM), without a hit: top-dose activity change, negative = inhibition, actives largely listed as inhibitors; active = well fitted inhibition curve with a large enough effect in the main read-out, with a control signal flat, not every such curve was filed as active; inconclusive = small, poorly fitted or top-dose-only effect, or effect the other way, or a change in a side signal; inactive = no such curve, though single readings can be large or run the other way; also: % of control where 0% means no effect
Target sequence (Q99816 whole entry, looked up): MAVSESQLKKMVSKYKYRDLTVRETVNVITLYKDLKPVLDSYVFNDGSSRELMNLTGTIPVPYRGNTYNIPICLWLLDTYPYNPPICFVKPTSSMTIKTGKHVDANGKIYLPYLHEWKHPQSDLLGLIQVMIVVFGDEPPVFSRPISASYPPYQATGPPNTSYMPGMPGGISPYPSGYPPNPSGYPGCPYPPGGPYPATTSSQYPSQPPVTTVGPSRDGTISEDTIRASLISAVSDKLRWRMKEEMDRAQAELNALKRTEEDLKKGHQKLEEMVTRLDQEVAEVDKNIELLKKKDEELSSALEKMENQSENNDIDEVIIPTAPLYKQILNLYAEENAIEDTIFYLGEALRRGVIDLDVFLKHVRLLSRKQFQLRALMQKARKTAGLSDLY
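Fluorescence polarization binding of Tsg101 binding domain (10 uM final) to FITC-labeled PTAP peptide (50 nM final) in HEPES pH 7.5 buffer with NaCl, Tween 20, EDTA, TCEP. Compounds added before peptide; binding 20 min at RT.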
Numbers without * were called inactive; ? = inconclusive; / = not tested or not shown. Unless noted, calls follow the shape of the dose curve; as a rule, active = well fitted curve in the direction sought with a large enough effect; inconclusive = small, poorly fitted or top-dose-only effect, or another doubt; inactive = no such curve, though single readings can be large; an effect the other way counts as inactive or inconclusive. Potency is read from the fitted curve at half-maximal effect.

SMILES	USP1 inh	PLK1 PBD block	VDR inhibitor	KAT2A inh	PTAP TSG101 blk
CCNc1ncc2nc(-c3cn(C)c4ccccc34)c(=O)n(Cc3cccc(OC)c3)c2n1	/	/	-20%	-10%	/
CC(=O)N1c2ccc(S(=O)(=O)NCCC(=O)Nc3ccc(OC(F)(F)F)cc3)cc2CC1C (stereo unspecified)	-26%	6.7µM*	?	-7%	1%
CC(C)C[C@@H](CN1CCC[C@@H]1CN1C(=S)NC[C@@H]1Cc1ccccc1)N1C[C@H](Cc2ccc(O)cc2)N(CC2CCCCC2)C1=S	/	1%	/	/	/
O=C(NC1CCCCC1)C(c1ccccn1)N(C(=O)c1csnn1)c1ccccc1F (stereo unspecified)	-16%	3%	-17%	1%	-7%
Cc1ccc(C)c(NC(=O)Nc2cc3c(cc2N2CCCCC2)n(C)c(=O)n3C)c1	-26%	/	-6%	-5%	/
NC(N)=Nc1nc(C2COc3ccccc3O2)cs1 (stereo unspecified)	-10%	-6%	-8%	18%	-2%
CC(Oc1ccc(Cl)cc1)c1ccc(C#N)c(=O)[nH]1 (stereo unspecified)	-15%	-8%	-10%	-2%	-1%
CCOC(=O)c1c(NC(=O)/C=C/c2ccc(Cl)cc2)sc2c1CCC(C)C2 (stereo unspecified)	?	/	-12%	-3%	/
COc1ccc(C(=O)C2CCCN(C(=O)c3ccc(C(C)=O)s3)C2)c(C)c1 (stereo unspecified)	-6%	30µM*	-1%	-24%	-4%
Cc1[nH][nH]c(=O)c1C(c1c(C)[nH][nH]c1=O)c1cn(C)c2ccccc12	?	-18%	5%	-28%	-1%
Cc1ccc(S(=O)(=O)N2CCN(C(=O)COC(=O)c3ccc(Cl)nc3)CC2)c(C)c1	-21%	0%	-9%	0%	-5%
Fc1ccc(C2=NNC(=NCc3ccccc3)SC2)cc1F	-10%	27µM*	-7%	-6%	-1%
O=C(O)C1(S(=O)(=O)CCC(F)=C(F)F)CC1	-1%	-13%	10%	-12%	-9%
O=C(O)c1cccc(CN2C(=O)c3ccccc3C2=O)c1	-31%	-8%	-15%	1%	-9%
O=C(O)c1ccc(N/N=C/c2cn(Cc3ccc(F)cc3)c3ccccc23)cc1	-15%	24µM*	?	-12%	-3%
Cc1cccc(Cn2c(C)c(CNC3CCCCCC3)c(C(=O)O)c2C)c1	-20%	/	20%	3%	/
CCOC(=O)Cc1csc(NC(=O)NC2(C(F)(F)F)Oc3ccccc3O2)n1	-17%	12µM*	?	-4%	-4%
COc1ccc(CNC(=O)CCc2nnc3ccc(NCCCN4CCCC4=O)nn23)cc1	-19%	1%	-1%	-3%	0%
Cc1nc(NC(=O)c2ccc([N+](=O)[O-])cc2Cl)sc1C(=O)N(C)C	?	19µM*	?	-13%	-9%
O=C(CCC(=O)OCc1ccc(Br)cc1)Nc1ccccc1	-21%	27µM*	?	-2%	0%
Cc1nc2c3cc(F)ccc3n(Cc3ccccc3F)c2s1	-11%	?	50µM*	-10%	-3%
NC(CO)(CO)CO	/	/	18%	-2%	/
COc1ccc2ccc(O)c(CN(C)CC(=O)Nc3ccccc3C(F)(F)F)c2c1	-14%	11µM*	?	-7%	-5%
CCS(=O)(=O)c1ncc(Cl)c(C(=O)Nc2ccc(C)cc2)n1	-27%	?	16µM*	-7%	-9%
Oc1cccc(C(=S)N2CCN(Cc3ccccc3)CC2)c1	-23%	15µM*	-27%	-3%	-2%
SMILES	USP1 inh	PLK1 PBD block	VDR inhibitor	KAT2A inh	PTAP TSG101 blk
CC1=CC(=C(C#N)c2nc3ccccc3s2)C=C(C)N1CC1CCCO1 (stereo unspecified)	?	27µM*	5%	-15%	?
S=c1[nH]nc(COc2ccccc2)n1/N=C/c1ccccc1Cl	-14%	27µM*	-28%	0%	-8%
CCN(CC)S(=O)(=O)c1ccc2oc(C(=O)NCc3ccccc3OC)c(C)c2c1	-9%	/	-6%	-9%	/
Cc1cc(C)n2c(SCC(=O)NCc3ccc4c(c3)OCO4)nnc2n1	-11%	24µM*	?	-16%	-9%
COc1cc(C(=O)O)ccc1O	-18%	-2%	-5%	0%	4%
CCOc1ccc(Cl)cc1-c1cc(C(=O)Nc2ccc(C(C)C)cc2)[nH]n1	/	-7%	/	/	/
COC(=O)c1ccc2[nH]c(C)cc(=O)c2c1	1%	0%	31%	-10%	-3%
CC1CCCCN1CCCNC(=O)c1cc(Sc2cccc(Cl)c2)nc2ccccc12 (stereo unspecified)	-27%	/	-1%	-8%	/
